Screening results as filed in PubChem.
Compounds with a hit are over-represented: about 0.93% of the library has one in this group of screens.
MEP2 TOR yeast = modulators of MEP2-GFP levels in yeast, primary screen, S. cerevisiae, multiplex flow cytometry, MLPCN library; S. cerevisiae MEP2-GFP strain, 3 h; 100% = DMSO control level; GFP response vs DMSO, % at 10 µM; hit rate 0.51% among 330,000;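 active = GFP response versus DMSO above a set limit, roughly screen mean plus 3 SD, cut at about 180% in these data; inconclusive = fewer than 70 cells counted for a yeast strain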;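 note: median GFP fluorescence of the barcode-gated MEP2-GFP cells per well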
LAP4 TOR yeast = modulators of LAP4-GFP expression in yeast, primary screen, S. cerevisiae, multiplex flow cytometry, MLPCN library; GFP response vs DMSO, % at 10 µM; hit rate 0.34% among 320,000; AID 2023, 2009; 3 h; median GFP as percent of DMSO wells;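 active = GFP response vs DMSO above a set limit, about the screen mean plus 3 SD, cut at about 150% in these data; inconclusive = under 70 cell events counted for the yeast strain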
RPL19A TOR yeast = RPL19A-GFP expression modulators in yeast, primary screen, cell-based, S. cerevisiae, multiplex flow cytometry, MLPCN | S. cerevisiae RPL19A-GFP strain, 3 h; active compounds read low | percent response vs DMSO, % at 10 µM | hit rate 0.3% among 330,000 | AID 2025, 2009;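 active = percent response vs DMSO below 50%; inconclusive = fewer than 70 events counted for the yeast strain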;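 note: median channel GFP fluorescence of the barcoded RPL19A-GFP strain; ratio of sample median GFP to plate DMSO average so 100% = DMSO; lower means less RPL19A-GFP as with rapamycin TOR inhibition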
CIT2 TOR yeast = modulators of CIT2-GFP expression in yeast, primary screen, S. cerevisiae, GFP fusion, multiplex flow cytometry, MLPCN library | hit rate 0.065% among 320,000 | GFP response vs DMSO, % at 10 µM | S. cerevisiae CIT2-GFP strain, 3 h; 100 means same as DMSO wells;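 active = GFP response relative to DMSO above a set limit, near the screen mean plus 3 SD, cut at about 150% in these data; inconclusive = Fewer than 70 cells measured for a yeast strain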;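 note: ratio of well median GFP fluorescence to mean of DMSO wells on the plate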
AGP1 TOR yeast = modulators of AGP1-GFP expression in yeast TOR pathway, primary screen, cell-based, multiplex flow cytometry, S. cerevisiae, MLPCN library; GFP response vs DMSO, % at 10 µM; hit rate 0.02% among 320,000; AID 2066, 2009; 3 h; GFP as percent of DMSO wells;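 active = GFP response relative to DMSO above a set limit, near screen average plus 3 SD, cut at about 150% in these data; inconclusive = fewer than 70 cells counted for the yeast strain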;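 note: median GFP channel fluorescence of the gated AGP1 strain per well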
An asterisk follows results filed as active; ? = inconclusive; nt = no result shown; [ ] = dose if it differs, or a comment.

SMILES	MEP2 TOR yeast	LAP4 TOR yeast	RPL19A TOR yeast	CIT2 TOR yeast	AGP1 TOR yeast
Cc1cccn2c(=O)c3cc(C(=O)NCCc4ccccc4)c(=N)n(CCCn4ccnc4)c3nc12	208*	84	51	95	nt
CC1=CN2C(=N)/C(=C/c3ccco3)C(=O)N=C2S1	103	99	104	104	89
Cc1ccc(N(CCC#N)C(=O)COC(=O)C2CCN(S(=O)(=O)c3ccc4c(c3)OCCO4)CC2)cc1	84	98	96	90	97
CSc1nc(N2CCN(c3ccccc3Cl)CC2)c2ccccc2n1	170	154*	100	128	100
COC(=O)c1cn(C(=O)c2ccc(OC)c(OC)c2)c2ccccc12	113	103	106	106	102
COc1ccccc1NS(=O)(=O)c1cc(NC(=O)Cc2n[nH]c(=O)c3ccccc23)ccc1Cl	95	91	93	88	95
COc1ccccc1CNC(=O)CCC(=O)N1Cc2cccc(OC)c2Oc2ncccc21	171	79	14*[may fluoresce violet]	?	?
CC(=O)NCCc1nc2cc(NC(=O)c3cccs3)ccc2n1C	271*[may fluoresce violet]	99	90	?	50
COc1cccc2c1C(=O)c1c(O)c3c(c(O)c1C2=O)C[C@@](O)(C(=O)CO)C[C@@H]3O[C@H]1C[C@H](N)[C@@H](O)[C@H](C)O1	105	95	106	95	95
CC1(C)OC(=O)C(=Cc2ccc(-c3ccc(Cl)c(C(=O)O)c3)o2)C(=O)O1	91	84	102	90	82
CC1(C)CC(=O)C=C(c2ccc(-c3ccccc3)cc2)C1	83	102	93	87	94
COCC1CCCN(C(=O)c2cc(COc3ccc4ncccc4c3)on2)C1 (stereo not given)	92	92	103	95	92
C#CCOCCOCCOCCNc1nc(N2CCN(C(=O)CCCCCCCCCCNC(=O)[C@H](CCCCN)n3cc(C[C@@H](C)CC)nn3)CC2)nc(N2CCN(C(=O)CCCCCCCCCCNC(=O)[C@H](CCCCN)n3cc(C[C@@H](C)CC)nn3)CC2)n1	105	216*	69	87	92
CCCCC(=O)Nc1nnc(SCC(=O)N2CCN(c3ccccc3OC)CC2)s1	219*[may fluoresce violet]	88	23*[may fluoresce violet]	?	?
COc1cc(Oc2ccccc2)nc(N)n1	94	97	99	103	102
CCC(C)(C)NC(=O)C(NS(=O)(=O)c1cccs1)c1ccccc1 (stereo not given)	121	109	101	104	101
COC(=O)c1ccc2c(=O)n(CCN3CCOCC3)c(SCC(=O)NCc3ccccc3)nc2c1	113	106	101	103	108
COc1ccc(/C=C2\CCc3ccccc3C2=O)cc1O	105	118	105	98	99
Cc1ccc(C(=O)COC(=O)CCC(=O)NC2CCCCC2)cc1C	94	nt	92	87	91
CSc1sc(C(=O)NCC2CC2)cc1S(=O)(=O)C(C)C	92	98	91	83	94
Cc1ccc(C(=O)c2nocc2C(=O)c2cccs2)cc1	100	155*	98	89	nt
Nc1ncn(-c2ncc(C(F)(F)F)cc2Cl)n1	94	98	98	94	96
COc1cc(C(=O)O)ccc1OCc1ccncc1	110	102	105	104	110
Cc1ccccc1CNc1nnnn1C	84	105	50*[may fluoresce violet]	?	?
CCc1ccccc1NC(=O)C1CCCN(c2nccc(C)n2)C1 (stereo not given)	?	62	25*[may fluoresce violet]	?	?
SMILES	MEP2 TOR yeast	LAP4 TOR yeast	RPL19A TOR yeast	CIT2 TOR yeast	AGP1 TOR yeast
Cc1cc(=O)oc2c(C(=O)/C=C\c3cccs3)c(O)ccc12	92	152*	104	93	96
O=C1c2cccc3cccc(c23)C(=O)N1OS(=O)(=O)c1ccccc1	263*[may fluoresce violet]	94	50	?	nt
COc1ccccc1-c1nnc(NC(=O)c2ccc3c(c2)OCO3)s1	272*	124	97	115	99
COC(=O)C(C(=O)Nc1ncccn1)C1CCCCCC1 (stereo not given)	317*[may fluoresce violet]	107	?	?	?
Cc1nc2ccccc2n2c(O)c(CC(=O)O)cc12	196*	97	66	99	67
COc1cccc(C(=O)C(C#N)=C(SC)SC)c1	93	171*	95	71	96
CN(C(=O)CN1C(=O)/C(=C/c2ccccc2Cl)SC1=S)C1CCS(=O)(=O)C1 (stereo not given)	97	97	96	94	101
